# Source: PubChem (ICCB-Longwood Screening Facility, Harvard Medical School)
# Polio RdRp inh – inhibitors of poliovirus RNA polymerase binding and polymerization | P03300 | poliovirus polymerase elongation, fluorescence polarization; stronger effect = lower value | % elongation, % (compound at 16.7 µg/mL) | 150,000 tested, 0.66% active; in the data active = % elongation below about 90%
# Mtb MbtI inh – blocks the Mycobacterium tuberculosis siderophore enzyme MbtI; purified MbtI enzyme, fluorescence intensity read-out; inhibition, % (no concentration beside the values); 100,000 tested, 0.89% active; in the data active = inhibition mostly above about 56%, no sharp cut-off; inactive = mostly below about 77%
# Target sequence (P9WFX0 whole entry, looked up): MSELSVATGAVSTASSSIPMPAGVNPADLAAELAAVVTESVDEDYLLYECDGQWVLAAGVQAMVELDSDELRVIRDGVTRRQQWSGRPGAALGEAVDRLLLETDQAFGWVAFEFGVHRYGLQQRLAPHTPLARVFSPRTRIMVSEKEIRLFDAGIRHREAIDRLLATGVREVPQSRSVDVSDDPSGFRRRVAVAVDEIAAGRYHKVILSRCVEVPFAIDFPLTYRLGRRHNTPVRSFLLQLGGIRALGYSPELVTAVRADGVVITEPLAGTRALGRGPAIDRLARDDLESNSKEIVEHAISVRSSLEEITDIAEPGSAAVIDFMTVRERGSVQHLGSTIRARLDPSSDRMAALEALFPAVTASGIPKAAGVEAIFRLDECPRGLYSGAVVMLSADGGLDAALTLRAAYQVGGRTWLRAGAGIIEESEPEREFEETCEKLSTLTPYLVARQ
# MenB inh – blocks the Mycobacterium tuberculosis MenB enzyme; MenB enzyme assay, absorbance read-out; P9WNP5; AID 540299; 100,000 tested, 0.43% active; inhibition, % (no concentration beside the values); in the data active = inhibition above about 21%, passing the limit was not always enough
# * hit, by the source's call; . = not tested or not shown. Sampled rows, rich in hits. Any-hit rate of the full collection: about 1.4%.
SMILES,Polio RdRp inh,Mtb MbtI inh,MenB inh
O=C(COc1ccccc1)c1ccc(O)c(O)c1O,101,94*,-21
Nn1c(SCC(=O)NCc2ccc3c(c2)OCO3)nncc1=O,100,-1,-47
O=C1CSc2nnc(Cn3nnc4ccccc43)n2N1,97,87*,3
O=C(Cn1ncc(Cl)c(Cl)c1=O)c1ccc(S(=O)(=O)N2CCCC2)cc1,96,-4,3
COC(=O)C1CCN(C(=O)Cc2ccc(C)cc2)CC1,83*,-1,-9
CCCN(CCC)CCCNC(=O)c1cc2c(-c3ccc(OC)c(OC)c3)nn(C)c2s1,83*,.,.
CC(=O)Nc1ccc(NC(=O)C(C)OC(=O)c2cc(C)oc2C)cc1 (centres undefined),99,7,-9
COc1ccccc1N1CCN(C(=O)C2C3C=CC(O3)C2C(=O)O)CC1 (centres undefined),104,-11,-18
c1ccc2[nH]c(SN3CCCCC3)nc2c1,100,97*,-8
CCC(N)C12CC3CC(CC(C3)C1)C2 (centres undefined),86*,.,0
Cc1ccc(-c2nc(SC3CC(=O)N(c4ccccc4)C3=O)n[nH]2)cc1 (centres undefined),104,40,-1
COc1cccc(-c2nnc(SCC(=O)NC3CCCCC3)o2)c1,88*,.,.
CSc1ccccc1C(=O)O,104,-4,.
CCOC(=O)c1c(C)[nH]c(C)c1S(=O)(=O)N(C)CC(=O)N(C)c1ccc(C)c(C)c1,99,-1,11
O=C(Nc1ccc(S(=O)(=O)N2CCOCC2)cc1)c1cc2ccccc2o1,105,4,-11
S=C1NC2(CCCC2)Nc2ccccc21,93,31,-73
CCc1nn2c(=O)cc(COC(=O)c3ccc4c(c3)OCO4)nc2s1,104,.,.
CN(C)/C=N/c1nnc(SCC(=O)c2ccc(Cl)cc2)s1,102,10,-11
O=c1nc(NCc2ccccc2)cn[nH]1,103,-7,-27
CCOC(=O)C1=C(O)CSC1=Nc1ccccc1,104,20,-23
Cc1cccc(OCCC(=O)OCc2ncc(-c3ccccc3)o2)c1,103,7,-13
CCC(=O)Oc1ccc(C=C2C(=O)NC(=O)NC2=O)cc1OC,98,24,-18
CC1CCCN(CCCNS(=O)(=O)c2csc(C(N)=O)c2)C1 (centres undefined),101,-23,-11
CCCN1CCOC(CC(=O)Nc2ccc(Br)cc2Br)C1=O (centres undefined),.,87*,.
O=C(O)c1nn(CC(=O)N2N=C(c3ccc(Cl)cc3)CC2c2ccco2)c(=O)c2ccccc12 (centres undefined),102,5,-28
SMILES,Polio RdRp inh,Mtb MbtI inh,MenB inh
CN(C)S(=O)(=O)c1ccc(C(=O)Nc2[nH]nc(N3CCCC3)c2C#N)cc1,103,4,5
CCCNC(=O)c1ccc(CN2CCCn3nc(C)cc32)cc1,100,-25,-17
CCCc1nc2sc3c(c2c(=O)n1N)CCCC3,100,5,33*
CC(C)C(NC(=O)c1ccc(F)cc1)C(=O)N1CCN(Cc2ccccc2)CC1 (centres undefined),104,13,8
O=C(Cn1c(=O)n(CCCC(=O)NC2CCCC2)c(=O)c2ccccc21)NCCC1=CCCCC1,100,-8,5
COC(=O)c1ccc(NC(=O)CSc2nc3ccc(OC)cc3[nH]2)cc1,110,.,.
COc1cc2c(cc1OC)C(c1cccs1)N(C(=O)c1cccs1)CC2 (centres undefined),100,11,-2
COc1cccc(/C=N/n2cnnc2)c1OC,104,10,-26
S=c1[nH]nc(CCCOc2ccc(Cl)cc2Cl)o1,87*,90*,-39
O=c1[nH]nc(SCc2cn3ccccc3n2)c(=O)[nH]1,32*,54,-11
CN(C)C(=S)NC(=O)c1ccccc1,99,7,-1
COc1ccc(C(C(=O)Nc2ccc(C(C)C)cc2)N(Cc2ccco2)C(=O)c2cnccn2)cc1 (centres undefined),.,0,.
Cc1ccc(NC(=O)Nc2cn(C)c(=O)c3ccccc23)c(Cl)c1,80*,.,.
O=C(O)CSc1ncnc2c1nnn2Cc1ccccc1F,98,14,0
c1ccc(CCNc2nc3ccccc3s2)cc1,100,-4,.
N#CSc1ccc2nc(N)sc2c1,94,53*,1
CCc1ccccc1NC(=O)CCC(=O)O,100,-9,32*
Cc1ccccc1Nc1nc(N)nc(CSc2ccc(S(=O)(=O)N(C)C)cn2)n1,102,32,-28
CCN1CCOC(CC(=O)Nc2ccccc2C)C1=O (centres undefined),105,75*,-6
CCCc1nn2cc(-c3ccccc3)nc2s1,101,-15,6
O=C(COC(=O)Cc1n[nH]c(=O)c2ccccc12)Nc1ccccc1,102,13,8
CC(Sc1nnc(-c2c[nH]c3ccccc23)o1)C(=O)Nc1ccccc1 (centres undefined),101,-1,-28
C=CCn1c(=O)/c(=C/c2ccc3c(c2)OCO3)s/c1=C(/C#N)C(=O)C(C)(C)C,46,-8,-24
Cc1cc(C(=O)OCC(=O)C(C)(C)C)c2ccccc2n1,101,-6,-2
COc1ccc(/C=C2\SC(=O)N(c3c(C)n(C)n(-c4ccccc4)c3=O)C2=O)cc1OC,81*,87*,-32
SMILES,Polio RdRp inh,Mtb MbtI inh,MenB inh
Cc1nn(-c2ccccc2)cc1/C=N/n1c(-c2ccncc2)n[nH]c1=S,103,51*,-18
CN(C)C(=S)Nc1ccccc1OC(F)F,98,88*,-14
Cn1c(SCc2cnc(-c3ccccc3)s2)nnc1C1COc2ccccc2O1 (centres undefined),102,-11,-8
COc1ccc(NC(=O)c2oc3ccccc3c2NC(=O)Cc2coc3c(C)c(C)ccc23)cc1,-10*,.,.
CC(CO)(CO)NC(=S)Nc1ccc(F)c(Cl)c1,107,55*,0
O=S(=O)(Nc1ccc(O)c(Sc2ncn[nH]2)c1)c1ccccc1,100,6,-18
O=C(O)c1nccnc1C(=O)Nc1ccc(N2CCOCC2)cc1,101,5,-10
CCOc1cc(/C=N/NC(N)=S)cc(I)c1O,103,-25,-14
COc1cccc(/C=N/N2C(=O)CSC2=S)c1O,85*,4,-37
Cc1nc(C(=O)Nc2ccc(Cl)cc2)sc1C(=O)Nc1ccc(Cl)cc1,69*,64*,5
COC(=O)c1ccc(/C=N/NC(=O)CO)cc1,102,27,-9
CSc1nn(C)c2cnn(C)c(=O)c12,55*,71,-2
O=S(=O)(c1ccccc1C(F)(F)F)N1CCNCC1,100,-9,-18
O=C(Nc1ccc(N2CCOCC2)cc1)C1=NCCN1,63*,-7,-18
S=C(NCCc1ccccc1)c1ccccc1,103,-10,-9
Cc1sc2ncnc(SC3CCOC3=O)c2c1C (centres undefined),100,15,-30
Cc1ccc2c(CN(C)CCC#N)cc(=O)oc2c1,101,17,-5
CCOC(=O)C1CCN(c2c(C(=O)c3ccc(OCC)cc3)cnc3ccc(OC)cc23)CC1,106,.,.
CCN1CCC(N)CC1,95,3,8
COc1cccc(-n2nnc3c(sc4nc(C)cc(C)c43)c2=O)c1,105,.,.
